Measured values taken from the supplement of paper PMC6555819.

Tested on: LXRa:RXRa (NR concentration 270 nM, RXRa partner concentration 90 nM)
Experiment: PBM binding z-score (relative to random genomic background probes); higher = stronger binding; sequences stand for … in GC…GCGATTGACAGCGTAGAATGAAGG
Outline: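 Probes were double-stranded and carried 34-nt variable regions with direct-repeat seeds, single-nucleotide variants, half-site ablations and random human genomic background sequences, printed on custom Agilent 4×180K protein-binding microarrays. Arrays were incubated 1 h with ligand-free nuclear receptor dimers in PBS pH 7.4, 2% milk, 0.02% Triton X-100, 1 mM DTT, 0.2 mg/mL BSA and 0.4 mg/ml salmon testes DNA. Antibodies against each partner (one per run) detected binding, and scanned fluorescence was regression-normalized. Binding z-scores use the random background probes as reference.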

Sequence | PBM binding z-score
CAAACTAGGTTAAGAGGTCAAAGTCCGCTTCCCG | 5.82
CGTCCAAGGTCAGCAGGTCCGTGAAAGCGACGTG | 3.09
CGTCATAGTTCAACTAAGGTAACGTAAAGCACGC | 3.63
ACCTCTAGGTAAAAGTTCAGTGAATCCCGAGGAT | 0.842
GCATATAGGTAATACAAGGTGAAAGCCCGATTGT | 1.95
CGAACTAGGTCATTGACAGTACAGTGAATAGTAA | 2.68
AGTCAAAGTTCATTAGGTAACGTAAGATTCAGCT | 6.16
TCTTGTAGATCAACCGGAGGTTAAGAAAGATCGA | 1.58
CGAACTAGGTCAGAACAGGCCAGTGAAGGATGAT | 0.652
ATCTCTAGGTAAGACTCAGTTCAGTTAAGAACGC | 0.555
AGAATGAGCTTACCAAAGATCAGGGAAACGCTTG | -0.433
GATACAGGATCAAGGCCAGAGTACGCGTATTGAT | -0.625
CGAACTAGGTCAGAACAGGACTGTGAAGGATGAT | 0.692
GCTGCTAGGGCAACTGATGGTCAGCTAAAGCTCG | -0.0812
CTCGAAAGGTCGTGCTCGGGTGAGTATACCAAAC | 3.9
GCTTGTAGATCAAGGTTAAGACAGACTAAGCTAA | 0.807
TCTATTAGCTGATTAGGGCAACCGAAACAGCGGA | -0.201
ACTTACGGGTCAAAGAGGTTATAGCACGCGTATA | 5.48
TCTAGTTGGTCAAAGGACACACACTCGAAATGCG | 0.757
GCTGCTAGCTCAGGTTGGTCAGCTAACGGGTACG | -0.822
GCTGCTAGGTCAACTGATGGGCAGCTAAAGCTCG | 2.69
CGGACTGGGGCATAAGGTTACCATAAGCCAGCCC | 2.09
